Compound activity (PubChem BioAssay)
Only some compounds are listed: those with a hit (about 6.2% of all), similar ones and a draw of the others.
HCMV antiviral = human cytomegalovirus inhibition; HFF cells, HCMV-luciferase reporter, 72 h; active compounds read low; activity change, negative = inhibition, % at 57.5 µM; 410,000 tested, 4.5% active; in the data active means activity change below about -60%; inconclusive means no clear call, values can overlap the other calls; inactive means above about -39%
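Human foreskin fibroblasts infected with luciferase-reporter HCMV at MOI 1 PFU/cell, compounds at two doses. Luciferase measured 72 h post infection; normalized to buffer-only basal and Salinomycin (10uM) controls.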
Lassa entry inh = inhibitors of Lassa virus binding or cell entry. Lassa virus pseudotype entry inhibition, cell reporter. Potency, µM (doses to about 37.9 µM), without a hit: at the top dose activity change, negative = inhibition, hits mostly inhibitors. 300,000 tested, 1.2% active; calls by dose curve; tested in HEK293 cells; further: potency means the concentration at half of the fitted maximal effect; nearly all actives have a fitted effect of over 50% in size
FMDV antiviral = foot and mouth disease virus antiviral activity; FMDV antiviral cell-based qHTS; Potency, µM (highest dose often 57.9 µM), for the others: top-dose activity change, negative = inhibition, actives largely listed as inhibitors; 410,000 tested, 1.2% active; AID 1159524; calls by dose curve; tested in HEK293T cells; further: read-out not given here; potency means the concentration at half of the fitted maximal effect; nearly all actives have a fitted effect of over 45% in size
MARV entry inh = inhibitors of Marburg virus binding or cell entry; 300,000 tested, 1.8% active; Marburg virus pseudotyped entry inhibition, cell reporter; AID 540276; Potency, µM (series often up to 37.8 µM), inactives show top-dose activity change, negative = inhibition, most hits filed as inhibitors; calls by dose curve; tested in HEK293 cells; further: potency means the concentration at half of the fitted maximal effect
* marks the source's active call; other numbers are inactive results; ? = inconclusive; . = no result shown; ! = repeats disagree; [ ] = another dose, or the depositor's remark. On the % scale 0 is the no-effect control and ±100 the full control effect.

SMILES	HCMV antiviral	Lassa entry inh	FMDV antiviral	MARV entry inh
CC1=CC(=O)c2c(O)cccc2C1=O	.	.	8.9µM*	.
CCN(C(=O)/C=C/c1ccc2c(c1)OCO2)c1ccccc1	-71*	0%	10%	23%
CN(C)CCCN(C(=O)c1ccc(S(=O)(=O)N(C)C2CCCCC2)cc1)c1nc2ccc(F)cc2s1	-3	?	-20%	?
CN(Cc1ccccc1)c1ncc(C=O)s1	-63*	-21%[46.1 µM]	-7%	?
Cn1c(-c2ccc(C(C)(C)C)cc2)n[nH]c1=S	39	?	29%	-21%
NC1=NC[C@H](Cc2ccccc2)N1CCc1cc(C(F)(F)F)cc(C(F)(F)F)c1	-11	.	-27%	.
CCOC(=O)c1ccc(NC(=O)c2sc3nc(N4CCOCC4)c4c(c3c2N)CCCC4)cc1	-21	.	0%	.
CCOc1ccc(CNC(=O)C2CCN(c3nnc(C)c4c(C)n(-c5ccc(C)cc5)nc34)CC2)cc1	-74*	.	?	.
Cc1cccc(CSc2nc3c(sc4ccccc43)c(=O)n2CCC(=O)NC(C)C)c1	-61*	22%[46.1 µM]	-24%	13%[46.1 µM]
CN1C(=O)N(CC(=O)N2CCN(S(=O)(=O)/C=C/c3ccccc3)CC2)C(=O)C12CCCCC2	21	.	-9%	.
CCOc1ccc(C(=O)N2CCN(c3ccccc3)CC2)cc1OCC	30	0%	-20%	-1%
Cc1ccn2cc(-c3ccc4c(c3)NC(=O)CO4)nc2c1	-84*	.	0%	.
COc1cc(C(=O)Nc2ccc(C(N)=O)cc2)c([N+](=O)[O-])cc1OC	-25	.	-6%	.
CCc1nnc(NC(=O)Nc2ccc(Cl)cc2)s1	-40	.	7%	.
Cc1cc(-n2c(SCC(=O)NCCC3=CCCCC3)nc3n[nH]c(C)c3c2=N)ccc1Cl	-21	.	2%	.
Cc1nc2ccc(NS(=O)(=O)c3ccc(F)c(C)c3)cc2[nH]1	-60*	.	-10%	.
O=C1N(Cc2cccc(Cl)c2)C[C@@H]2C[C@@H](c3cccn3-c3nccs3)N3CCC[C@@]123	-20	?	?	11µM*
Nc1c(C(=O)OCC2CCCO2)c2nc3ccccc3nc2n1-c1ccc2c(c1)OCCO2 (configuration not stated)	-66*	11%	-30%	-6%
C=Cc1c(C)c2cc3[nH]c(cc4nc(cc5nc(cc1[nH]2)C(C)=C5CCC(=O)O)C(CCC(=O)O)=C4C)c(C)c3C=C	-33	?	?	7.9µM*!
COc1ccc(OC)c(S(=O)(=O)NCCOC23CC4CC(CC(C4)C2)C3)c1	-2	?	-2%	?
